The source of these data is PubChem BioAssay AID434970 (Sanford-Burnham Center for Chemical Genomics, 2010).

Molecules are shown by their SMILES. The whole screen tested about 11,000 compounds, of which about 310 (2.8%) were called active. Cut-off read from the data, not from the text of the source: active = activity change below about -85%; inactive = the rest. What follows is part of a selection rich in actives, with near analogues and random picks from the rest.

The assay relates to intestinal alkaline phosphatase [Mus musculus]. Kind of assay: mouse intestinal phosphatase enzyme activation – biochemical, luminescence, single concentration, confirmation (AID 434970). The settings on record: purified mouse IAP, CDP-Star luminescence, 30 min, at 10 µM; activation factor: measured here: IAP activation factor, stronger effect = higher value; activity change, negative = activation: stronger effect = lower value.
As for `O=C(Nc1ccccc1)NC1CC2CCC(C1)N2Cc1nnnn1Cc1ccc2c(c1)OCO2` (stereo unspecified), the activation factor is 2.23 and the activity change, negative = activation was -123% (active).

On to `COc1ccc(S(=O)(=O)Nc2ccccc2)cc1OC`, for which the activation factor is 0.947 and the activity change, negative = activation was 5.35% (inactive).

Regarding `O=C(Nc1cc(Cl)cc(Cl)c1)c1cnn2cccnc12`, the activation factor turned out to be 0.974 and the activity change, negative = activation was 2.55% (inactive).

As for `COc1cc2sc(-c3ccccc3OC)c(-c3ccc(OCCN4CCOCC4)cc3)c2cc1OC`, the activation factor worked out at 1 and the activity change, negative = activation is -0.3% (inactive).

On to `COc1ccc2c(c1OC)C(=O)N(c1ccc(C)c(C)c1)C2=O`, for which the activation factor came to 0.976 and the activity change, negative = activation is 2.45% (inactive).

Turning to `CC(C)c1ccc(NC(=S)NCc2ccc3c(c2)OCO3)cc1`, the activation factor was determined as 1.36 and the activity change, negative = activation was -36.3% (inactive).

Take `COc1cc(OC)c2c(-c3ccccc3)cc(=O)oc2c1C(CCN1CCOCC1)c1ccc(N(C)C)cc1` (stereo unspecified): the activation factor turned out to be 0.992 and the activity change, negative = activation is 0.8% (inactive).

With `O=C(Nc1cccc(-c2cccc(F)c2)c1)C1CCN(C2CCC2)CC1`, the activation factor amounted to 2.55 and the activity change, negative = activation was -155% (active).

For the compound `Cc1cccc(NC(=O)/C(=C\c2ccco2)NC(=O)c2cccs2)c1`, the activation factor worked out at 0.978 and the activity change, negative = activation was 2.15% (inactive).

`Cc1ccc2[nH]c3c(NCc4ccccc4)ncnc3c2c1`: the activation factor stood at 2.49 and the activity change, negative = activation is -149% (active).

Consider `C=CCn1c(Br)nc2c1c(=O)[nH]c(=O)n2C`, for which the activation factor was 0.97 and the activity change, negative = activation was 2.95% (inactive).

Take `O=C(CN(Cc1ccccc1F)C(=O)Cn1nnc(-c2cccs2)n1)NC1CCCCC1`: the activation factor was 1.22 and the activity change, negative = activation is -22.1% (inactive).

Consider `COc1ccc(CCn2c(C)cc(C(=O)CSc3nnc(N)s3)c2C)cc1`, for which the activation factor amounted to 0.959 and the activity change, negative = activation was 4.1% (inactive).

Consider `O=C(Nc1cccc(Cl)c1)Nc1nnc(-c2ccccc2)o1`, for which the activation factor was 1.02 and the activity change, negative = activation was -2.05% (inactive).

As to `CN(C)C(=O)CCc1ccc2c3c([nH]c2c1)[C@]1(C)[C@@H](C(=O)N2CCOCC2)C[C@H](CC(=O)NCCc2ccccn2)C(=O)N1CC3`, the activation factor was determined as 1.02 and the activity change, negative = activation was -2.25% (inactive).

Consider `COC(=O)c1ccccc1NC(=O)CCS(=O)(=O)c1ccc(Br)s1`, for which the activation factor was 1.05 and the activity change, negative = activation was -5% (inactive).

On to `c1ccc(NC2=NCCCCS2)cc1`, for which the activation factor is 1.06 and the activity change, negative = activation was -5.6% (inactive).

For the compound `C/C(=N\NC(=O)c1nn(C)cc1Br)c1cccc(NC(=O)C2CCCC2)c1`, the activation factor is 1.03 and the activity change, negative = activation was -3.45% (inactive).

Regarding `Cc1ccc(NC(=O)C2CCN(S(=O)(=O)c3ccc(N4CCCC4=O)cc3)CC2)cc1Cl`, the activation factor was 1.79 and the activity change, negative = activation was -79.3% (inactive).

On to `CC(=O)c1ccc(NC(=O)N2CCN(c3cccc(Cl)c3)CC2)cc1`, for which the activation factor came to 1.08 and the activity change, negative = activation is -7.6% (inactive).

With `COc1ccc(Nc2nc(N)nc(CSc3nccc(C)n3)n2)cc1`, the activation factor was found to be 1.04 and the activity change, negative = activation is -3.9% (inactive).

On to `COc1ccccc1[C@H]1C(c2cccc(Cl)c2)=NN(c2ccccc2)[C@@H]1CO`, for which the activation factor was 1.54 and the activity change, negative = activation was -54.1% (inactive).

As for `Cc1ccc(C)c(CN2CCC(n3nccc3NC(=O)CCCc3ccccc3)CC2)c1`, the activation factor was 2.31 and the activity change, negative = activation was -131% (active).

With `CCOC(=O)/C=C(\C)Nc1cc(C)nn1-c1ccccc1`, the activation factor stood at 1.04 and the activity change, negative = activation was -4.05% (inactive).

For `COc1ccc(CC(NC(C)=O)C(=O)NC2CCN(C(=O)c3cnccn3)CC2)cc1` (stereo unspecified), the activation factor came to 0.93 and the activity change, negative = activation was 7% (inactive).

For the compound `O=C(NCCCN1CCCCC1)c1ccc2c(=O)n(CCc3ccccc3)c(=O)[nH]c2c1`, the activation factor amounted to 0.91 and the activity change, negative = activation is 9% (inactive).

In the case of `CCOC(=O)C1=CN(Cc2ccco2)S(=O)(=O)N(CC)C1c1cccc(OC)c1` (stereo unspecified), the activation factor amounted to 1.02 and the activity change, negative = activation was -1.7% (inactive).

For the compound `CC(C)(C)c1ccc(OCc2nc(-c3ccccn3)no2)c(Br)c1`, the activation factor came to 0.924 and the activity change, negative = activation was 7.55% (inactive).

Consider `COc1ccc(CNC(=S)Nc2cccc(Cl)c2)cc1`, for which the activation factor is 1.25 and the activity change, negative = activation was -24.7% (inactive).

As for `COc1ccc(C2/C=C\CN(C(=O)c3ccccc3)CC(=O)N2Cc2cccc(F)c2)cc1` (stereo unspecified), the activation factor was 1.01 and the activity change, negative = activation is -1.35% (inactive).

Turning to `CC(C)CCNC(=O)NC(=O)CSc1nnc(COc2ccccc2Cl)o1`, the activation factor turned out to be 1.04 and the activity change, negative = activation is -4.3% (inactive).

Turning to `COc1ccccc1NS(=O)(=O)c1cc(NC(=O)Nc2cccc(C)c2)ccc1N1CCCCC1`, the activation factor amounted to 3.78 and the activity change, negative = activation is -278% (active).

In the case of `Cn1c(=O)c2c(nc(NC3CCCCC3)n2CC(=O)C23CC4CC(CC(C4)C2)C3)n(C)c1=O`, the activation factor worked out at 5.65 and the activity change, negative = activation was -465% (active).

`O=C(c1cccs1)n1nc(-c2ccccc2)nc1NCc1ccco1`: the activation factor was found to be 0.857 and the activity change, negative = activation is 14.4% (inactive).

Regarding `CCOC(=O)CC1(c2ccccc2)CCOC(C)(C)C1` (stereo unspecified), the activation factor is 0.94 and the activity change, negative = activation was 6.05% (inactive).

`COc1cccc(NC(=O)CN(c2cccc(C(F)(F)F)c2)S(C)(=O)=O)c1`: the activation factor amounted to 1.12 and the activity change, negative = activation was -12.2% (inactive).

As to `Cc1ccc(NC(=O)NCC2CCN(Cc3cccc(Cl)c3)CC2)cc1Cl`, the activation factor is 1.87 and the activity change, negative = activation was -87.3% (active).

`CC(=O)Cc1nsc(NC(=O)c2ccc(-c3cccc(C(F)(F)F)c3)o2)n1`: the activation factor was determined as 0.948 and the activity change, negative = activation is 5.2% (inactive).

Regarding `O=C(Nc1ccccc1)Nc1nc(-c2ccc(F)c(F)c2)cs1`, the activation factor was determined as 1.75 and the activity change, negative = activation was -75.4% (inactive).

Turning to `CCOC(=O)C1=CN(Cc2cccc(F)c2)S(=O)(=O)NC1c1ccc(Br)cc1F` (stereo unspecified), the activation factor is 0.921 and the activity change, negative = activation is 7.85% (inactive).

With `CC(NC(=O)Nc1ccc(Cl)cc1)c1ccc2c(c1)OCO2` (stereo unspecified), the activation factor was 2.53 and the activity change, negative = activation is -153% (active).

As to `Cc1cc(C)nc(N2CCC(C(=O)NCc3cccc(C(F)(F)F)c3)CC2)n1`, the activation factor was determined as 0.95 and the activity change, negative = activation is 5.1% (inactive).

Take `Cc1n[nH]c(C)c1S(=O)(=O)N1CCCC(C(=O)N2CCc3ccccc32)C1` (stereo unspecified): the activation factor turned out to be 0.946 and the activity change, negative = activation is 5.45% (inactive).
